About 820 (0.2%) of roughly 410,000 compounds were called active. Inconclusive results (about 2%) are left out. Calls come from the whole dose curve; as a rule, active = well fitted activation curve with a large enough effect; inconclusive = small, poorly fitted or top-dose-only effect; inactive = flat fitted curve, though single readings scatter; cell line not stated here. The entries come from a sample that favours actives as a whole. A call without a number means that no potency is given here.
Experiment: A Quantitative High throughput Screen to Identify Chemical Modulators of PINK1 Expression; note: nearly all actives have a fitted effect of over 65% in size
Details: PINK1 immunofluorescence, high-content cytometry, 24 h; series mostly up to 76.6 µM
Source text: The overall goal of this project is to develop new tools for understanding and treating the mitochondrial basis for neurodegenerative disease such as Parkinson's disease (PD). The PINK1 campaign was developed from recent data pointing towards mitochondrial dysfunction as a major contributor to dopaminergic neuron loss. The discovery of PINK1/Parkin mediated mitophagy has highlighted the potential for mitochondrial quality control as a novel target for therapeutic intervention. […] A second aim of this project is the development of chemical probes to study the mechanics of mitochondrial quality control. As the PINK1/Parkin mitophagy pathway is a relative recent discovery, no specific chemical probes are available that modulate the process. Presently, only crude tools that cause nonspecific mitochondrial damage are available. To advance the understanding of mitophagy, specific, well characterized chemicals that target various steps of mitophagy regulation need to be developed. New chemical probes may have the ability to dynamically manipulate mitophagy in model organisms such as rodents and zebrafish, advancing our understanding of the process in development and disease. This HTS campaign seeks to discover an activator of PINK1 expression by modulation at the level of post-translational processing.
The PINK1 assay determines the amount and localization of PINK1 protein in a cell using a combination of immunofluorescence and cell staining. The goal of the assay is to determine small molecules that can increase the expression of Pink1 on or inside the cell's mitochondria (ideally without mitochondrial depolarization) using a stable cell line. Since PINK1 protein is rapidly degraded in un-perturbed cells, compounds that induce the enhancement of PINK1 protein expression are identified by determining PINK1 immunofluorescence in conjunction with a mitochondrial, cell, and nuclear marker post fixation. To facilitate rapid high content screening, the primary assay is run in a decision-based HTS mode where compound titration data collected by laser-scanning microplate cytometers is processed and only promising compound series are passed off for high content drill down.
1 Add cells to black, clear-bottom, low-base 1536-well plates 6 uL (250 cells/well)
2 Incubate in TC incubator (12 hours)
3 Pin compounds or DMSO controls 23 nL (5 concentrations per compound set)
4 Dispense CCCP to control columns
5 Incubate in TC incubator 24 hours
6 Aspirate media and fix cells (5 uL of fixative containing nuclear dye)
7 Incubate 15 minutes at RT
8 Wash in PBSTween (12 uL/well)
9 Wash in PBSTriton (12 uL/well)
10 Aspirate wash and add Blocking buffer (4 uL/well)
12 Aspirate block and add primary antibodies 3.5 (uL/well)
13 Incubate 12 hours at 10 degrees C
14 Wash in PBSTween-20 two times (12 uL/well)
15 Aspirate wash and add secondary antibodies (12 uL/well)
17 Wash in PBSTween (12 uL/well)
18 Wash in PBSTween with cell stain (12 uL/well)
19 Read plates on Acumen EX3 and determine Wells2Cells coordinates
Potency is the fitted concentration of half-maximal effect.

SMILES	Potency
Cn1cc(/C=C/c2nc3ccccc3c(=O)n2-c2ccccc2)c2ccccc21	inactive
c1ccc(N2CC[C@@]3(CCCNC3)C2)nc1	inactive
c1ccc(CN2CC[C@@]3(CCCNC3)C2)cc1	inactive
COc1cccc(-c2ccc(O)c(CNC3CN4CCC3CC4)c2)n1 (centres undefined)	inactive
COc1cc([C@@H]2c3cc4c(cc3[C@H](OC(C)=O)[C@H]3COC(=O)[C@H]23)OCO4)cc(OC)c1OC	inactive
CCOc1ccc(-c2cc(C)[n+](CCN(CC)CC)c(-c3ccc(OCC)cc3)c2)cc1	15.8 µM (active)
CCc1nc2ccccc2c(=O)n1-c1cccc(OC)c1	inactive
COc1cccc(N2C(=O)NC(=O)/C(=C\c3cn(C)c4ccccc34)C2=O)c1	39.8 µM (active)
N#Cc1c(Cl)c(Cl)c(Cl)c(C#N)c1Cl	inactive
